The campaign covered roughly 360,000 compounds. About 2,300 (0.64%) were called active. For the sample, actives were picked, then their nearest neighbours and some compounds at random. Values without a mark were called inactive.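 How the source made its calls: active means compounds giving at least 50% protection of heart cells from peroxide-induced death in the single-dose screen, raw or plate-pattern-corrected value; inactive means the rest.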
Experiment: H9c2 cardiomyocyte survival under peroxide injury – uHTS, H9c2 cells, ATPLite luminescence, primary screen (AID 588492);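 further: 0% = DMSO wells with peroxide and 100% = DMSO wells without peroxide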
Settings: H9c2 cardiomyocytes, 2 h, at 20 µM, hits give high values

| SMILES | protection from H2O2 cell death |
| --- | --- |
| COC(=O)C1=C(C)NC(=O)/C1=C/c1ccc(CNS(=O)(=O)c2ccc(C)cc2)o1 | 2.9% |
| COc1cccc2sc(NNC(=O)c3nc4ccccc4s3)nc12 | 53.7% (active) |
| CC(C)C(=O)N1CCN(c2nc(-c3ccccc3)c3c(c2C#N)CC(C)(C)OC3)CC1 | 15.1% |
| CCn1c2ccc(F)cc2c2nnc(SCCN3CCOCC3)nc21 | 3.7% |
| O=C(CSc1c2c(nc3ccc(Cl)cc13)CCCC2)NCc1ccco1 | 5.3% |
| CCOC(=O)c1[nH]cnc1C(=O)NC1CCCCC1 | 5.2% |
| COc1ccc(-c2cc(C(=O)N(C)CC(=O)Nc3ccccc3Cl)c3ccccc3n2)cc1OC | 49.1% |
| N#Cc1ncc(C(F)(F)F)cc1Oc1cccnc1 | -0.3% |
| CCOC(=O)c1cnc(-n2nc(C)cc2C)nc1NNc1cc(C)nc(-c2ccccc2)n1 | 78.5% (active) |
| CCCC(=O)Nc1ccc2c(c1)nc1n2CCSC1 | -7.4% |
| COCCNc1nc(-c2ccccc2)nc2c1oc1ccccc12 | 1.8% |
| CCC(C)(C)NC(=O)C(c1ccccn1)N(C(=O)c1csnn1)c1ccccc1 (stereo unspecified) | 1.1% |
| COc1cccc(-c2cnc3c(NC(C)=O)cc(-c4cccc(NC(C)=O)c4)cn23)c1 | 41.9% |
| CCOc1cccc(-c2nnc(SCC(=O)NC3CC3)n2C)c1 | -1.8% |
| O=C(CNS(=O)(=O)c1ccc2c(c1)OCCCO2)N1CCN(c2ccc(F)cc2)CC1 | -3.7% |
| CC(C)(C)OC(=O)C[C@H]1C/C=C\C[C@@H](CC(=O)N[C@H](CO)Cc2ccccc2)C(=O)NC[C@@H](c2ccccc2)OC1=O | 10.5% |
| CCc1ccc(OCC(=O)NCC(c2ccc(Cl)cc2)N2CCCCC2)cc1 (stereo unspecified) | 2.7% |
| Cc1cc2c3ccccc3[nH]c(=O)n2n1 | 2.8% |
| O=C(NN=Cc1ccc2c(c1)CCC2)c1ccccc1O | -17.8% |
| CCNC(=O)C1(C)CCCN1C(=O)c1ccc(N(C)C)cc1 (stereo unspecified) | 0.7% |
| Cc1ccccc1NC(=O)COc1cccc2c1CCNC2=O | 70.7% (active) |
| CCOC(=O)N1CCN(C(=O)CN(C2CCCCC2)S(C)(=O)=O)CC1 | -2.2% |
| Cc1cccc(NC(=O)N2CCCCCC2)c1C | -0.5% |

| SMILES | protection from H2O2 cell death |
| --- | --- |
| O=C(Nc1ccc(C(=O)O)cc1)/C(=C/c1ccc([N+](=O)[O-])cc1)NC(=O)c1ccccc1 | 4.6% |
| C#Cc1cc(N2CCN(C(=O)c3ccoc3)CC2)n2nc(-c3cccc(Cl)c3)cc2n1 | 84.5% (active) |
| CCOc1cc(N2CCOCC2)c(OCC)cc1NC(=O)C1=NN(c2cccc(C)c2)C(=O)CC1 | 15.6% |
| O=C(N/N=C/c1cc(Cl)cc([N+](=O)[O-])c1O)C(O)(c1ccccc1)c1ccccc1 | 56.6% (active) |
| CCOc1ccc2[nH]c(=O)c(CN(CCCO)S(=O)(=O)c3ccc(F)cc3)cc2c1 | 18.6% |
| COc1cccc(Cn2cnc3c([N+](=O)[O-])c(C)c(C)cc32)c1 | 1.8% |
| COc1cc(-c2nnc(NC(=O)C3=COCCO3)o2)cc(OC)c1OC | -5.7% |
| O=C(COc1cccc2c1CCNC2=O)NC1CCCCC1 | 56.1% (active) |
| COc1ccc2[nH]c(=O)c(CN(Cc3cccnc3)S(=O)(=O)c3ccccc3F)cc2c1 | 60.7% (active) |
| COc1ccc(NC(=O)CCS(=O)(=O)c2cc3c(cc2Cl)NC(=O)CO3)cc1OC | 7.8% |
| CS(=O)(=O)N1CCc2nc(-c3ccccc3)sc2C1 | -1.4% |
| O=C(c1cccnc1)N1CCN(S(=O)(=O)c2cccs2)CC1 | 10.1% |
| COc1cc2[nH]c(O)c(C=O)c2cc1OC | 4.5% |
| COc1cc(NS(=O)(=O)c2ccc3ccccc3c2)c2ncccc2c1 | 61.8% (active) |
| CCc1ccc(-c2nc(SCC(=O)NC3CCCC3)n[nH]2)cc1 | -11.6% |
| COc1ccc(-c2ccc(Nc3ccc(S(=O)(=O)N4CCCC4)cc3)nn2)cc1OC | 58.5% (active) |
| CN(C)C(CNC(=O)CCCOc1ccccc1)c1ccco1 (stereo unspecified) | 4.6% |
| CCN(CC)c1ccc(S(=O)(=O)N2CCCCC2)cc1NC(=O)C1=COCCO1 | -3.5% |
| NC(=O)CSC1=Nc2ccccc2C2=NC(CCC(=O)NCc3ccc(F)cc3)C(=O)N12 (stereo unspecified) | 2.5% |
| O=S(=O)(Nc1ccc2ccccc2c1)N1CCCCC1 | -4% |
| COc1ccc(S(=O)(=O)/N=C2\C=C(NS(=O)(=O)c3ccccc3)C(=O)c3ccccc32)cc1 | -11.4% |
| O=C(CCN1C(=O)C2C3C=CC(C3)C2C1=O)Nc1ccccc1F (stereo unspecified) | -1.8% |
| CCOC(=O)N1CCN(C(c2cccnc2)c2ccc3cccnc3c2O)CC1 (stereo unspecified) | 69.3% (active) |

From PubChem BioAssay AID588492 (Sanford-Burnham Center for Chemical Genomics, 2011)
